Test results taken from PubChem BioAssay (NCI).
About 79,000 compounds went through this panel and 15% of them were active in at least one assay; those are over-represented in the sample as a whole. Calls of active or inactive are those of the source. Cut-off read from the data, not from the text of the source: active = growth inhibition above about 70%; inactive = the rest.

Legend:
[1] = NCI Yeast Anticancer Drug Screen. Data for the rad50 strain (AID 155);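 note: 0% = growth of vehicle-only cultures of the same strain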; conditions: S. cerevisiae rad50 strain growth inhibition, stronger effect = higher value
Summary of the method: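 Compounds were tested on a yeast strain with an engineered DNA damage repair alteration; the reported value is growth inhibition normalised to vehicle treatment.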

[2] = NCI Yeast Anticancer Drug Screen. Data for the mec2-1 strain (AID 157); conditions: S. cerevisiae mec2-1 strain, stronger effect = higher value
Summary of the method: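 Strain: mec2-1 (DNA repair/cell cycle alteration). Compound exposure, then growth measured; inhibition expressed relative to vehicle.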

[3] = NCI Yeast Anticancer Drug Screen. Data for the sgs1 mgt1 strain (AID 161);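 note: 0% = growth of cultures given vehicle only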; conditions: S. cerevisiae sgs1 mgt1 strain, stronger effect = higher value
Summary of the method: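 Inhibition of yeast growth, normalised to vehicle-treated controls, is reported for a strain bearing genetic alterations in DNA damage repair.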

[4] = NCI Yeast Anticancer Drug Screen. Data for the cln2 rad14 strain (AID 165);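 note: 0% = growth equal to vehicle treated cultures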; conditions: S. cerevisiae cln2 rad14 strain, stronger effect = higher value
Summary of the method: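 Compounds are applied to the cln2 rad14 yeast strain, and growth is then compared with that of vehicle-treated cultures to give inhibition.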

[5] = NCI Yeast Anticancer Drug Screen. Data for the bub3 strain (AID 167); conditions: S. cerevisiae bub3 mutant strain, stronger effect = higher value
Summary of the method: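 Growth of a checkpoint-deficient yeast mutant is measured after compound exposure. Values represent inhibition relative to vehicle.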

[6] = NCI Yeast Anticancer Drug Screen. Data for the mlh1 rad18 strain (AID 175); conditions: S. cerevisiae mlh1 rad18 strain growth inhibition, stronger effect = higher value
Summary of the method: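 Read-out is yeast growth inhibition, calculated against vehicle-only controls. The compound was applied to a strain engineered with DNA damage repair alterations.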

[7] = at 5.0 µM (retest, dose inferred, filed as 0.5)
[8] = at 50.0 µM (retest, dose inferred, filed as 5.0)

Measured: growth inhibition

O=C1C(C(Nc2ccccc2)c2ccccc2)=C([O-])c2ccccc21.O=C1C(C(Nc2ccccc2)c2ccccc2)=C([O-])c2ccccc21.[Ni+2] (configuration not stated)
active: [1]; [8] 81% | [2]; at 50.0 µM 71% | [3]; [8] 80% | [5]; [8] 84% | [5]; at 50.0 µM 73.8% | [6]; [8] 81%
inactive: [1]; [7] 57% | [1]; at 50.0 µM 63.3% | [2]; [7] 33% | [2]; [8] 55% | [3]; [7] 49% | [3]; at 50.0 µM 36.6% | [4]; [7] 46% | [4]; [8] 46% | [4]; at 50.0 µM 55.8% | [5]; [7] 51% | [6]; [7] 39% | [6]; at 50.0 µM 63.1%

CN(CCCl)Cc1ccc(OCc2ccccc2)c(OCc2ccccc2)c1
active: [1]; [8] 98% | [1]; at 50.0 µM 99.7% | [2]; [8] 99% | [2]; at 50.0 µM 99.6% | [3]; [8] 99% | [3]; at 50.0 µM 99.7% | [4]; [8] 98% | [4]; at 50.0 µM 98.1% | [5]; [8] 99% | [5]; at 50.0 µM 99.4% | [6]; [8] 99% | [6]; at 50.0 µM 99.6%
inactive: [1]; [7] 2% | [2]; [7] -20% | [3]; [7] 0% | [4]; [7] 8% | [5]; [7] 0% | [6]; [7] 3%

CC(C)NC1CC2CCCCC2CC1c1ccccc1 (configuration not stated)
active: [1]; at 50.0 µM 79.8% | [2]; at 50.0 µM 83.3% | [3]; at 50.0 µM 90.9% | [4]; at 50.0 µM 82.3% | [5]; at 50.0 µM 82.4% | [6]; [8] 74% | [6]; at 50.0 µM 88.8%
inactive: [1]; [7] 1% | [1]; [8] 51% | [2]; [7] 4% | [2]; [8] 25% | [3]; [7] 10% | [3]; [8] 68% | [4]; [7] 3% | [4]; [8] 57% | [5]; [7] 17% | [5]; [8] 53% | [6]; [7] 20%

CC[PH+](CC)CC.[Cl][Au]
active: [1]; [7] 98% | [1]; [8] 98% | [1]; at 50.0 µM 89.8% | [2]; [7] 99% | [2]; [8] 99% | [2]; at 50.0 µM 91.4% | [3]; [7] 97% | [3]; [8] 98% | [3]; at 50.0 µM 91.3% | [4]; [7] 92% | [4]; [8] 99% | [4]; at 50.0 µM 90.8% | [5]; [7] 99% | [5]; [8] 99% | [5]; at 50.0 µM 89.8% | [6]; [7] 94% | [6]; [8] 99% | [6]; at 50.0 µM 90.8%

Oc1c(I)cc(I)cc1I
inactive: [1]; [7] -6% | [1]; at 50.0 µM 38% | [2]; [7] -3% | [2]; at 50.0 µM 43% | [3]; [7] -9% | [3]; [8] 53% | [3]; at 50.0 µM 7.7% | [4]; [7] -4% | [4]; at 50.0 µM -32.6% | [5]; [7] -5% | [5]; at 50.0 µM 67.6% | [6]; [7] -3% | [6]; at 50.0 µM 63.4%
active: [1]; [8] 91% | [2]; [8] 95% | [4]; [8] 94% | [5]; [8] 82% | [6]; [8] 92%

O=C(CBr)NC1CCCCC1
inactive: [1]; [7] 1% | [2]; [7] 4% | [3]; [7] 4% | [4]; [7] 2% | [4]; at 50.0 µM 60% | [5]; [7] 6% | [6]; [7] -2%
active: [1]; [8] 93% | [1]; at 50.0 µM 81% | [2]; [8] 94% | [2]; at 50.0 µM 90.6% | [3]; [8] 93% | [3]; at 50.0 µM 82.8% | [4]; [8] 91% | [5]; [8] 94% | [5]; at 50.0 µM 85.2% | [6]; [8] 96% | [6]; at 50.0 µM 93%

CC(C)=CCC/C(C)=C/CC/C(C)=C/Cc1c(O)c2ccccc2oc1=O
active: [1]; [8] 94% | [1]; at 50.0 µM 89% | [2]; [8] 97% | [2]; at 50.0 µM 91.5% | [3]; [8] 95% | [3]; at 50.0 µM 89.7% | [4]; [8] 96% | [4]; at 50.0 µM 89.2% | [5]; [8] 95% | [5]; at 50.0 µM 88.3% | [6]; [8] 98% | [6]; at 50.0 µM 89.2%
inactive: [1]; [7] 16% | [2]; [7] 5% | [3]; [7] 7% | [4]; [7] 29% | [5]; [7] -11% | [6]; [7] -21%

CC(C)c1ccc(C(c2c(O)c3ccccc3oc2=O)c2c(O)c3ccccc3oc2=O)cc1
active: [1]; [8] 91% | [1]; at 50.0 µM 98.5% | [2]; [8] 95% | [2]; at 50.0 µM 97.9% | [3]; [8] 95% | [3]; at 50.0 µM 98.7% | [4]; [8] 98% | [4]; at 50.0 µM 99.3% | [5]; [8] 92% | [5]; at 50.0 µM 98.6% | [6]; [8] 97% | [6]; at 50.0 µM 98.4%
inactive: [1]; [7] 3% | [2]; [7] -5% | [3]; [7] -10% | [4]; [7] -4% | [5]; [7] -9% | [6]; [7] -11%

O=[N+]([O-])c1ccc(CS(=O)(=O)C(Cl)(Cl)Cl)o1
active: [1]; [8] 99% | [1]; at 50.0 µM 95.5% | [2]; [8] 100% | [2]; at 50.0 µM 98.5% | [3]; [8] 99% | [3]; at 50.0 µM 97.5% | [4]; [8] 99% | [4]; at 50.0 µM 94% | [5]; [8] 98% | [5]; at 50.0 µM 90.3% | [6]; [8] 99% | [6]; at 50.0 µM 98.8%
inactive: [1]; [7] 39% | [2]; [7] 25% | [3]; [7] 16% | [4]; [7] 3% | [5]; [7] 8% | [6]; [7] 18%
